Laboratory results published in PubChem BioAssay AID1159580 (chemical genetic matrix, 2015).
Values joined by “and” are separate entries in the source; they are usually repeats but may differ in a detail not shown here. Equal values may be shown once. Among all 5,500 compounds or so, about 2,000 (36%) were called active. Another 18% or so got no clear call; they are omitted. Cut-off read from the data, not from the text of the source: active = normalized growth mostly below about 0.91 (no sharp cut-off); inconclusive = no clear call, values can overlap the other calls; inactive = mostly above about 0.92. This is one part of the list.

Experiment: chemical genetic growth profiling, strain panel (AID 1159580);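 note: tested at 20 µM; growth read once vehicle control cultures reached saturation at 30 °C; 1 = growth at the plate median or of vehicle wells; lower values mean less growth of the strain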
Settings: S. cerevisiae deletion strains, growth OD

Measured: normalized growth

COc1cc(C)c(C(=O)Oc2cc(C)c(C(=O)O)c(O)c2C)c(OC)c1C
inactive: locus YAL021C, strain ccr4, active compounds read low 1.01 | locus YAL026C, strain drs2, active compounds read low 0.965 | locus YAL030W, strain snc1, active compounds read low 0.994 | locus YBL061C, strain skt5, active compounds read low 0.987 | locus YBR009C, strain hhf1, active compounds read low 0.91 | locus YBR021W, strain FUR4, active compounds read low 0.995 | locus YBR023C, strain chs3, active compounds read low 0.983 | locus YBR171W, strain sec66, active compounds read low 0.969 | locus YBR229C, strain ROT2, active compounds read low 0.993 | locus YBR231C, strain swc5, active compounds read low 0.98 | locus YBR279W, strain paf1, active compounds read low 0.995 | locus YCL011C, strain gbp2, active compounds read low 0.968 | locus YCL016C, strain dcc1, active compounds read low 0.986 | locus YCL029C, strain bik1, active compounds read low 1.02 | locus YCL061C, strain MRC1, active compounds read low 0.974 | locus YCL069W, strain vba3, active compounds read low 0.976 | locus YCR088W, strain abp1, active compounds read low 0.994 | locus YDL005C, strain med2, active compounds read low 0.992 | locus YDL035C, strain GPR1, active compounds read low 0.991 | locus YDL040C, strain nat1, active compounds read low 0.974 | locus YDL074C, strain BRE1, active compounds read low 0.982 | locus YDL101C, strain DUN1, active compounds read low 1.02 | locus YDL134C, strain PPH21, active compounds read low 1.02 | locus YDL185W, strain tfp1, active compounds read low 1.02 | locus YDL192W, strain arf1, active compounds read low 1 | locus YDR001C, strain nth1, active compounds read low 0.972 | locus YDR069C, strain doa4, active compounds read low 0.993 | locus YDR101C, strain arx1, active compounds read low 1.01 | locus YDR137W, strain rgp1, active compounds read low 0.906 | locus YDR159W, strain sac3, active compounds read low 0.89 | locus YDR162C, strain NBP2, active compounds read low 0.98 | locus YDR195W, strain ref2 0.966 | locus YDR297W, strain sur2, active compounds read low 0.988 | locus YDR318W, strain mcm21, active compounds read low 1 | locus YDR334W, strain swr1, active compounds read low 1 | locus YDR335W, strain msn5, active compounds read low 0.993 | locus YDR388W, active compounds read low 1.01 | locus YDR502C, strain sam2, active compounds read low 1 | locus YEL003W, strain gim4, active compounds read low 0.968 | locus YEL037C, strain rad23, active compounds read low 0.982 | locus YEL061C, strain CIN8 (second series), active compounds read low 0.982 | locus YEL061C, strain CIN8, active compounds read low 1 | locus YER015W, strain faa2, active compounds read low 0.99 | locus YER016W, strain bim1, active compounds read low 0.984 | locus YER110C, active compounds read low 1.02 | locus YER111C, strain swi4, active compounds read low 0.97 | locus YER155C, strain BEM2, active compounds read low 1 | locus YER167W, strain BCK2, active compounds read low 0.999 | locus YFR010W, strain ubp6, active compounds read low 0.991 | locus YGL078C, strain dbp3, active compounds read low 0.986 | locus YGL086W, strain mad1, active compounds read low 1.02 | locus YGL167C, strain pmr1, active compounds read low 0.964 | locus YGL173C, strain kem1, active compounds read low 0.975 | locus YGL227W, strain vid30, active compounds read low 0.969 | locus YGL240W, strain doc1, active compounds read low 0.941 | locus YGL248W, strain PDE1, active compounds read low 1.01 | locus YGL253W, strain hxk2, active compounds read low 0.949 | locus YGR078C, strain PAC10, active compounds read low 0.992 | locus YGR135W, strain pre9, active compounds read low 1 | locus YGR252W, strain gcn5, active compounds read low 0.905 | locus YHR013C, strain ard1, active compounds read low 0.887 | locus YHR027C, strain rpn1, active compounds read low 1 | locus YHR030C, strain SLT2, active compounds read low 1.02 and 0.932 | locus YHR079C, strain IRE1 (second series), active compounds read low 1.02 | locus YHR094C, strain hxt1, active compounds read low 1.01 | locus YHR129C, strain ARP1, active compounds read low 1.01 | locus YHR142W, strain chs7, active compounds read low 0.994 | locus YHR200W, strain rpn10, active compounds read low 1 | locus YIL066C, strain RNR3, active compounds read low 1 | locus YIL073C, strain SPO22, active compounds read low 1.06 | locus YIL125W, strain kgd1, active compounds read low 0.996 | locus YIR030C, strain dcg1, active compounds read low 1.01 | locus YJL092W, strain hpr5, active compounds read low 0.983 | locus YJL095W, strain BCK1 (second series), active compounds read low 0.988 | locus YJL095W, strain BCK1, active compounds read low 0.998 and 0.884 | locus YJL115W, strain asf1, active compounds read low 0.991 | locus YJL134W, strain LCB3, active compounds read low 1.01 | locus YJL154C, strain vps35, active compounds read low 0.979 | locus YJL164C, strain tpk1, active compounds read low 0.993 | locus YJL166W, strain qcr8, active compounds read low 0.953 | locus YJL168C, strain set2, active compounds read low 1 | locus YJL187C, strain SWE1 (second series), active compounds read low 1.03 | locus YJL187C, strain SWE1, active compounds read low 0.993 | locus YJR043C, strain POL32, active compounds read low 0.998 | locus YJR066W, strain TOR1, active compounds read low 0.975 | locus YJR075W, strain HOC1, active compounds read low 1.01 | locus YKL009W, strain mrt4, active compounds read low 0.992 | locus YKL068W, active compounds read low 1 | locus YKL085W, strain MDH1 (second series), active compounds read low 0.995 | locus YKL085W, strain MDH1, active compounds read low 0.995 | locus YKL160W, strain elf1, active compounds read low 0.991 | locus YKL190W, strain CNB1, active compounds read low 1.01 | locus YKR001C, strain vps1, active compounds read low 0.956 | locus YKR026C, strain gcn3, active compounds read low 0.979 | locus YKR091W, strain srl3, active compounds read low 0.981 | locus YLL001W, strain dnm1, active compounds read low 1 | locus YLL026W, active compounds read low 0.968 | locus YLL041C, strain sdh2, active compounds read low 0.982 | locus YLR027C, strain aat2, active compounds read low 0.991 | locus YLR039C, strain RIC1, active compounds read low 1.03 | locus YLR058C, strain SHM2, active compounds read low 1.01 | locus YLR102C, strain apc9, active compounds read low 1.02 | locus YLR221C, strain rsa3, active compounds read low 1.01 | locus YLR258W, strain gsy2, active compounds read low 0.947 | locus YLR262C, strain YPT6 (second series), active compounds read low 0.943 | locus YLR262C, strain YPT6, active compounds read low 1.03 | locus YLR268W, strain sec22, active compounds read low 1.03 | locus YLR330W, strain CHS5, active compounds read low 1.01 | locus YLR342W, strain FKS1 (second series), active compounds read low 0.985 | locus YLR342W, strain FKS1, active compounds read low 0.978 | locus YLR357W, strain rsc2, active compounds read low 0.94 | locus YLR370C, strain arc18, active compounds read low 0.999 | locus YLR371W, strain rom2, active compounds read low 1.02 | locus YLR384C, strain iki3, active compounds read low 0.992 | locus YLR418C, strain cdc73, active compounds read low 0.859 | locus YML016C, strain PPZ1, active compounds read low 1.01 | locus YML032C, strain rad52, active compounds read low 0.985 | locus YML120C, strain ndi1, active compounds read low 0.971 | locus YML124C, strain tub3, active compounds read low 1.01 | locus YMR058W, strain fet3, active compounds read low 0.984 | locus YMR078C, strain ctf18, active compounds read low 1 | locus YMR125W, strain sto1, active compounds read low 0.912 | locus YMR129W, active compounds read low 0.97 | locus YMR223W, strain ubp8, active compounds read low 0.994 | locus YMR231W, strain pep5, active compounds read low 0.988 | locus YMR307W, strain GAS1, active compounds read low 0.978 | locus YNL067W, strain RPL9B, active compounds read low 1.04 | locus YNL128W, strain TEP1, active compounds read low 1.03 | locus YNL153C, strain GIM3, active compounds read low 1.01 | locus YNL183C, strain NPR1, active compounds read low 0.955 | locus YNL209W, strain ssb2, active compounds read low 1 | locus YNL233W, strain BNI4, active compounds read low 1 | locus YNL248C, strain rpa49, active compounds read low 1.01 | locus YNL250W, strain rad50, active compounds read low 1.03 | locus YNL271C, strain bni1, active compounds read low 1.01 | locus YNL298W, strain CLA4, active compounds read low 0.934 | locus YNL307C, strain MCK1, active compounds read low 1 | locus YNL322C, strain KRE1 (second series), active compounds read low 0.996 | locus YNL322C, strain KRE1, active compounds read low 1 | locus YNR049C, strain mso1, active compounds read low 0.978 | locus YNR052C, strain pop2, active compounds read low 1 | locus YOL012C, strain htz1 1.06 | locus YOL147C, strain pex11, active compounds read low 1.01 | locus YOR001W, strain rrp6, active compounds read low 0.989 | locus YOR061W, strain CKA2, active compounds read low 1.01 | locus YOR069W, strain VPS5, active compounds read low 1.02 | locus YOR070C, strain gyp1, active compounds read low 0.983 | locus YOR080W, strain dia2, active compounds read low 0.997 | locus YOR083W, strain WHI5, active compounds read low 1.03 | locus YOR106W, strain vam3, active compounds read low 1 | locus YOR136W, strain idh2, active compounds read low 1.02 | locus YOR144C, strain elg1, active compounds read low 1.01 | locus YOR184W, strain ser1, active compounds read low 0.986 | locus YOR265W, strain rbl2, active compounds read low 0.992 | locus YOR270C, strain vph1, active compounds read low 0.928 | locus YOR290C, strain snf2, active compounds read low 0.931 | locus YOR316C, strain cot1, active compounds read low 1.01 | locus YPL051W, strain arl3, active compounds read low 1 | locus YPL055C, strain LGE1, active compounds read low 1.01 | locus YPL078C, strain atp4, active compounds read low 0.986 | locus YPL106C, strain sse1, active compounds read low 0.974 | locus YPL240C, strain hsp82, active compounds read low 0.979 | locus YPL241C, strain CIN2, active compounds read low 0.995 | locus YPL256C, strain CLN2, active compounds read low 0.917 | locus YPR119W, strain clb2, active compounds read low 1.01 | locus YPR141C, strain kar3, active compounds read low 1.03 | locus YPR163C, strain tif3, active compounds read low 1.01 | locus YPR167C, strain met16, active compounds read low 1.01 | strain wtn01, active compounds read low 1.04
active: locus YDR392W, strain spt3, active compounds read low 0.479 | locus YER155C, strain BEM2 (second series), active compounds read low 0.708 | locus YHR079C, strain IRE1, active compounds read low 0.845 | locus YJL129C, strain trk1, active compounds read low 0.867 | locus YLR113W, strain HOG1, active compounds read low 0.557 | locus YLR320W, strain mms22, active compounds read low 0.859 | locus YMR205C, strain PFK2, active compounds read low 0.852 | locus YNL071W, strain lat1, active compounds read low 0.869 | locus YOR231W, strain MKK1, active compounds read low 0.777
